# HT1080-NT tox: qHTS for induction of synthetic lethality in tumor cells producing 2HG: qHTS for the HT-1080-NT fibrosarcoma cell line; Potency, µM (doses to about 46.1 µM), for inactives: at the highest dose activity, negative = less viability, usual class: cytotoxic; AID 686970, 2013; 360,000 compounds, 1.6% hits; HT-1080-NT fibrosarcoma viability, CellTiter-Glo ATP luminescence, 48 h;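 further: NT is the 2HG producing partner of a matched IDH1 knockdown line; 0% = DMSO-treated cells and -100% = media-only wells without cells; nearly all actives have a fitted effect of over 55% in size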
#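 Compounds were tested in concentration-response format on HT-1080-NT cells for 48 hours at 37 degrees C. Cell viability came from CellTiter-Glo luminescence; curves were classified by r2, response magnitude and activity.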
# HT1080 IDH1KD tx: qHTS for induction of synthetic lethality in tumor cells producing 2HG: qHTS for the HT-1080-IDH1KD cell line; HT-1080 IDH1 knockdown viability, ATP luminescence, 48 h; Potency, µM (titrated, usually from 46.1 µM), for inactives: top-dose activity, negative = toxicity, usual class: cytotoxic; 360,000 compounds, 2% hits; AID 686971, 2013;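 further: 0% = DMSO wells and -100% = cell-free medium wells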
#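 Using the IDH1-knockdown HT-1080 line run in the same batch and compound series as the NT line, viability after 48 h at 37 °C was determined by CellTiter-Glo luminescence and expressed as % activity.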
# KB-3-1 tox: qHTS assay for MDR1-selective chemotherapeutics: Primary screen using the parental adenocarcinoma cell KB-3-1; KB-3-1 viability, CellTiter-Glo ATP luminescence, 72 h; 400,000 compounds, 1.4% hits; AID 1347075, 2019; Potency, µM (highest dose often 46.1 µM), usual class: cytotoxic; further: on the % scale 0 is the no-effect control and ±100 the full control effect; nearly all actives have a fitted effect of over 60% in size
#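 Cytotoxicity in the drug-sensitive parental line KB-3-1 was scored as loss of CellTiter-Glo luminescence following 72 h incubation with compound. Values come from curve fitting of normalized concentration-response data.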
# MCF10A rereplic: A quantitative high throughput screen for small molecules that induce DNA re-replication in MCF 10a normal breast cells; MCF 10A DNA re-replication, Hoechst nuclear intensity, 48 h; Potency, µM (doses to about 46.1 µM), inactives show top-dose activity, positive = re-replication, hits mostly activators; 350,000 compounds, 2.9% hits; AID 624296, 2012; further: % of control where 0% means no effect; nearly all actives have a fitted effect of over 50% in size
# KB-V1 MDR tox: qHTS assay for MDR1-selective chemotherapeutics: Primary screen using the drug-selected MDR subline cells KB-V1; Potency, µM (series often up to 46.1 µM), most hits filed as cytotoxic; AID 1347076, 2019; 400,000 compounds, 3.4% hits; KB-V1 MDR cells viability, CellTiter-Glo, 72 h; further: on the % scale 0 is the no-effect control and ±100 the full control effect; nearly all actives have a fitted effect of over 60% in size
#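 KB-V1, DMEM (no phenol red) + 10% FBS; cpd pin-transferred, titration series; 72 h, 37 degrees C; CellTiter-Glo, luminescence. Data normalized, curve-fit.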
# SW480 rereplic: A quantitative high throughput screen for small molecules that induce DNA re-replication in SW480 colon adenocarcinoma cells; SW480 DNA re-replication, Hoechst DNA content imaging, 48 h; Potency, µM (series often up to 46.1 µM), without a hit: top-dose re-replication activation, most hits filed as activators; 340,000 compounds, 1.8% hits; AID 624297, 2012; further: % of control where 0% means no effect; nearly all actives have a fitted effect of over 55% in size
#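 Cells (250 per well) received 23 nL compound or DMSO by pin tool and were kept 48 hr at 37 C, 5% CO2. Nuclei were then stained with Hoechst for 40 min and scanned for DNA content.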
# * hit, by the source's call; i = inactive; ? = inconclusive; . = no result given; ! = a repeat was not active; [ ] = remark or other dose. This is a sample that favours compounds with a hit; in the whole collection about 8% have one here. The call rests on the fitted dose curve; in most records, active means well fitted curve in the direction sought with a large enough effect; inconclusive means small, poorly fitted or top-dose-only effect, or another doubt; inactive means no such curve, though single readings can be large; an effect the other way counts as inactive or inconclusive. Potency means the concentration at half of the fitted maximal effect.
SMILES,HT1080-NT tox,HT1080 IDH1KD tx,KB-3-1 tox,MCF10A rereplic,KB-V1 MDR tox,SW480 rereplic
CC(C)(C)C(=O)/C(=C/c1ccncc1)n1cncn1,7.31µM*,7.31µM*,6.51µM*,?,?,?
CCN1C(=O)c2ccccc2S(=O)(=O)c2ccc(C(=O)NCc3ccccc3)cc21,.,.,i,.,i,.
Cc1nnc(NC(=O)c2csc3c2CCC(C)C3)s1 (configuration not stated),-0.7%,1.7%,i,-8.0%,i,-41.2%
COCCSc1nc2c(c(=O)[nH]c(=O)n2C)n1CCCc1ccccc1,-10.2%,-6.0%,i,1.46µM*,i,6.1%
COc1ccccc1/C=C1/C(=O)ON=C1C,13.5%,13.1%,i,-1.0%,i,-4.1%
CCOC(=O)CCCSc1nc(-c2ccc3c(c2)OCO3)cc(C(F)(F)F)c1C#N,-17.6%,-4.7%,i,0.6%,i,?
CC(=O)Cn1ncc(Br)c(Br)c1=O,10.3µM*,7.31µM*,?,2.06µM*,?,3.66µM*
CC(C)CCC(CCN1CCOCC1)c1ccc2c(c1)OCO2 (configuration not stated),-26.7%,?,i,?,20.6µM*,1.0%
Cc1cccc(C(=O)Nc2ccc(NC(=O)c3cccc(C)c3)cc2)c1,1.5%,-3.3%,?,.,i,.
Cc1nnc(NC(=O)CSc2nnc(CNC(=O)c3ccccc3)o2)s1,3.2%,18.2%,i,0.7%,?,-11.0%
CC(NC(=O)c1c(O)c2ccccc2n(C)c1=O)c1ccccc1 (configuration not stated),-17.4%,-7.4%,?,18.1%,?,23.1µM*
COc1ccc(-c2cc(-c3ccc(O)cc3)nc(N)c2C#N)cc1,-10.5%,-0.3%,i,?,i,21.6%
CC(=O)Nc1ccc(NC(=O)c2cc(CN3CCCC3)on2)cc1,.,.,i,.,i,.
O=C(Nc1ccc2nc(-c3cccnc3)[nH]c2c1)C12CC3CC(CC(C3)C1)C2,12.6µM*,17.8µM*,11.2µM*,-11.3%,?,-6.1%[9.22 µM]
O=C(NCc1ccccc1Cl)c1ccccc1Oc1ccccc1,8.2%,8.9%,i,?,13µM*,2.6%
CCSc1nc(-c2ccc(OC)cc2)n(-c2nc3ccccc3s2)n1,0.3%,12.6%,i,13.7%,11.6µM*,5.2%
CCc1ccccc1Nc1nc(N)nc(COC(=O)CCNS(=O)(=O)c2ccccc2)n1,-2.7%,-16.2%,i,?,i,-4.3%
CCSc1oc(-c2ccco2)nc1S(=O)(=O)c1ccc(F)cc1,3.9%,3.6%,i,12.5%,16.4µM*,1.2%
O=C(NCc1cccc(C(F)(F)F)c1)C1CC(c2ccccc2C(F)(F)F)=NO1 (configuration not stated),?,25.9µM*,?,23.1µM*,?,?
CC(/C=C/c1ccccc1)=N\NC(=O)CCc1ccccc1,12.1%,-0.2%,i,-9.0%,i,5.0%
Cc1cc(C(F)(F)F)nn1Cc1n[nH]c(=S)n1-c1ccc(Cl)cc1,0.1%,3.1%,i,15.7%,?,-4.7%
NNC(=O)c1sc2nc(N3CCOCC3)c3c(c2c1N)CCCC3,-4.3%,-28.3%,i,20.6µM*,i,16.4µM*
Cc1[nH]c(=O)c(C#N)cc1-c1ccccc1,-3.1%,-4.5%,i,-2.1%,i,0.3%
COc1ccc(N=Nc2c(C)[nH][nH]c2=O)cc1,-3.2%,-10.3%,?,-0.2%,23.1µM*,0.4%
Cc1cc(-c2nn(-c3ccccc3F)cc2CN2CCN(c3ccccn3)CC2)c(C)s1,-4.1%,?,i,?,16.4µM*,-32.8%[1.84 µM]
SMILES,HT1080-NT tox,HT1080 IDH1KD tx,KB-3-1 tox,MCF10A rereplic,KB-V1 MDR tox,SW480 rereplic
Cc1ccc(NC(=O)CSc2nnc(-c3cccnc3)n2-c2ccc(C)cc2)cc1,-26.3%,?,i,8.0%,i,-0.7%
O=C1c2ccccc2C(=O)C1c1cc2ccccc2cn1,.,.,i,.,i,.
O=C(Cn1cc(C(F)(F)F)ccc1=O)NC(c1ccccc1)c1ccccc1,-1.8%,-2.5%,i,4.3%,i,-0.6%
N=c1n(CCN2CCCCC2)c2ccccc2n1CC(O)c1cccc(Br)c1 (configuration not stated),23.1µM*,?,?,?,?,?
Cc1ccc(-c2cc(C(=O)NCc3ccco3)no2)cc1,21.5%,-3.5%,i,?,i,-1.1%
CCOc1ccc(NC(=O)CN2C(=O)COc3ccc(Cl)cc32)cc1,0.8%,0.2%,i,-2.3%,i,-1.7%
COc1ccccc1CCC(=O)Oc1ccccc1C#N,-3.5%,3.9%,i,0.1%,?,1.8%
CC(=O)c1c(O)c2ccccc2n(C)c1=O,-2.8%,2.0%,i,-2.3%,i,-1.9%
Nn1c(SCc2c(F)cccc2F)nnc1-c1ccccn1,13.9%,29.9%,i,2.4%,i,7.31µM*
O=C(O)CSCC(=O)c1ccccc1,10.0%,9.0%,i,5.6%,?,0.4%
CC(C)CNC(=S)NNC(=O)c1csc2c1CCC(C)C2 (configuration not stated),?,?,i,18.5%,7.31µM*,-5.3%
O=[N+]([O-])c1ccc(NN=Cc2cc(Br)ccc2O)nc1,7.31µM*,4.61µM*,i,11.0%,?,0.731µM*
COc1ccc(-c2cc3nc(CCl)[nH]c(=O)c3s2)cc1,16.4µM*,16.4µM*,?,?,?,?
CCc1nc(CN2CCCC(C(=O)Nc3ccc(-c4cccc(OC)c4)cc3)C2)c(C)[nH]1 (configuration not stated),-17.1%,-25.2%,i,.,i,.

# Screening results from PubChem.
